The list is not random: actives were taken first. Their share in the collection is about 13%.
MARV entry inh: Marburg virus entry inhibition | Marburg virus pseudotyped entry inhibition, cell reporter | 300,000 tested, 1.8% active | Potency, µM (highest dose often 37.8 µM), without a hit: top-dose activity change, negative = inhibition, hits mostly inhibitors; calls by dose curve; tested in HEK293 cells; further: potency means the concentration at half of the fitted maximal effect; on the % scale 0 is the no-effect control and ±100 the full control effect
CHX counter: counter-screen for Shiga toxin inhibitors: cycloheximide protein synthesis inhibition; max response, %; 300,000 tested, 12% active; cell reporter, cycloheximide protein synthesis inhibition counterscreen; in the data active means max response mostly above about 13%, no sharp cut-off; inactive means mostly below about 14%; further: read at 38.3 µM for the half of the compounds with a filed dose; 0% is about no effect
LASV entry inh: blocks Lassa virus binding to or entry into cells; AID 540256; Potency, µM (doses to about 37.9 µM), for inactives: at the highest dose activity change, negative = inhibition, actives largely listed as inhibitors; Lassa virus pseudotype entry inhibition, cell reporter; 300,000 tested, 1.2% active; calls by dose curve; tested in HEK293 cells; further: potency means the concentration at half of the fitted maximal effect; on the % scale 0 is the no-effect control and ±100 the full control effect; nearly all actives have a fitted effect of over 50% in size
HCV inhibitor: inhibitors of hepatitis C virus infection; Huh7.5.1 HCVcc-Cre infection, luciferase reporter, 44 h; Potency, µM (doses to about 41.8 µM), for the others: at the top dose activity change, negative = inhibition, usual class: inhibitors; 340,000 tested, 3.4% active; active means well fitted inhibition curve with a large enough effect; inconclusive means small, poorly fitted or top-dose-only effect, or another doubt; inactive means no such curve, though single readings can be large or run the other way; further: potency means the concentration at half of the fitted maximal effect; on the % scale 0 is the no-effect control and ±100 the full control effect
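HCVcc-Cre virus at an moi near 0.5 was added right after compound to cells cultured 4 h from seeding (1,000 cells/well). Luciferase activity was determined 44 h later, 15 min after substrate addition at RT.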
Shiga inhibitor: inhibitors of Shiga toxin in Vero cells | 290,000 tested, 9.2% active | inhibition, % at 38.7 µM | Vero cells, Shiga toxin protein synthesis inhibition reporter; in the data active means inhibition mostly above about 28%, no sharp cut-off; inactive means mostly below about 43%; further: 0% is about no effect
FMDV antiviral: blocks foot and mouth disease virus | FMDV antiviral cell-based qHTS | Potency, µM (top dose mostly 57.9 µM), without a hit: top-dose activity change, negative = inhibition, usual class: inhibitors | 410,000 tested, 1.2% active; calls by dose curve; tested in HEK293T cells; further: read-out not given here; potency means the concentration at half of the fitted maximal effect; on the % scale 0 is the no-effect control and ±100 the full control effect; nearly all actives have a fitted effect of over 45% in size
An asterisk follows results filed as active; [ ] = remark or other dose.

Results for O=C(OCC(=O)N1CCCCCC1)c1cccs1 ?
MARV entry inh: 8%; CHX counter: 38*; LASV entry inh: inconclusive; HCV inhibitor: 12%; Shiga inhibitor: 84*; FMDV antiviral: 13%

Results for CC(=O)OC1CCC(OC(C)=O)c2c1n([O-])c(C)c(C)[n+]2=O (centres undefined) ?
MARV entry inh: 1%; CHX counter: -3; LASV entry inh: 22%; HCV inhibitor: 15%; Shiga inhibitor: -13; FMDV antiviral: -1%

What do the screens show for `O=C(CSc1nc2ccccc2c(=O)n1Cc1ccco1)N1CCCCCC1`?
MARV entry inh: -15%; CHX counter: 17*; LASV entry inh: inconclusive; HCV inhibitor: 11µM*; Shiga inhibitor: 20; FMDV antiviral: inconclusive

Results for COc1ccc(CCNC(=S)Nc2cccc(C)c2)cc1 ?
MARV entry inh: -1%; CHX counter: 12; LASV entry inh: 17%; HCV inhibitor: -24%; Shiga inhibitor: -11; FMDV antiviral: -8%

What do the screens show for `O=[N+]([O-])c1cc(C(F)(F)F)ccc1NCCc1c[nH]c2ccc(O)cc12`?
MARV entry inh: 1%; CHX counter: 3; LASV entry inh: -5%; HCV inhibitor: inconclusive; Shiga inhibitor: 20; FMDV antiviral: inconclusive

How did COc1ccc(-c2nc(-c3ccc(Br)o3)no2)cc1 do in these assays?
CHX counter: 29*; HCV inhibitor: 9%; Shiga inhibitor: 64*; FMDV antiviral: -16%

How did Cc1ccc(NC(=O)COc2cccnc2[N+](=O)[O-])cc1S(=O)(=O)N1CCCCC1 do in these assays?
MARV entry inh: inconclusive; CHX counter: -6; LASV entry inh: inconclusive; HCV inhibitor: inconclusive; Shiga inhibitor: -15; FMDV antiviral: 40µM*

How did CCOC(=O)c1noc2ncn(Cc3cccc(C#N)c3)c(=O)c12 do in these assays?
LASV entry inh: 5%[46.1 µM]; FMDV antiviral: -26%

Results for COc1ccc(N(Cc2ccccc2)S(=O)(=O)c2cccc(C(=O)NCC3CCCO3)c2)cc1 (centres undefined) ?
MARV entry inh: -27%[46.1 µM]; LASV entry inh: 3.2µM*; HCV inhibitor: inconclusive; FMDV antiviral: -2%

How did COc1ccc(CCN2C(=O)CC(NC34CC5CC(CC(C5)C3)C4)C2=O)cc1OC (centres undefined) do in these assays?
MARV entry inh: -15%[46.1 µM]; CHX counter: 4; LASV entry inh: -14%; HCV inhibitor: -15%; Shiga inhibitor: -17; FMDV antiviral: inconclusive

What do the screens show for `COc1ccc(NC(=O)c2cc(C(C)C)on2)c(OC)c1`?
CHX counter: 53*; HCV inhibitor: -24%; Shiga inhibitor: 114*; FMDV antiviral: 40%

What do the screens show for `CCCOC(=O)Nc1cccc(C(C)=O)c1`?
MARV entry inh: 18%; CHX counter: 12; LASV entry inh: -8%; HCV inhibitor: inconclusive; Shiga inhibitor: 5; FMDV antiviral: 28%

Results for CCCOc1ccc(/C=C/C(=O)NC2CCCCC2)cc1 ?
MARV entry inh: inconclusive; CHX counter: 6; LASV entry inh: inconclusive; HCV inhibitor: inconclusive; Shiga inhibitor: 16; FMDV antiviral: 36%

Results for Cc1c(C(=O)N(C)c2ccccc2Cl)cnn1-c1ccccc1 ?
MARV entry inh: 20%[46.1 µM]; CHX counter: 12*; LASV entry inh: -16%[46.1 µM]; HCV inhibitor: inconclusive; Shiga inhibitor: 30*; FMDV antiviral: -6%

Results for Cc1cccc(Oc2ncc(-c3ccc(Cl)cc3)cn2)c1 ?
MARV entry inh: 17%[46.1 µM]; CHX counter: 3; LASV entry inh: 13%; HCV inhibitor: 18%; Shiga inhibitor: -13; FMDV antiviral: -8%

What do the screens show for `COc1ccc(CNC(=O)c2cnn3c(C(F)F)cc(C)nc23)cc1OC`?
CHX counter: -2; HCV inhibitor: 10µM*; Shiga inhibitor: -3; FMDV antiviral: inconclusive

What do the screens show for `Cc1csc2nc(CNC(=O)C3CCCCC3)cn12`?
CHX counter: 13*; HCV inhibitor: 0%; Shiga inhibitor: 10; FMDV antiviral: 22%

How did Cc1ccc(C)c(-n2c(CNC(=O)c3ccco3)nnc2SCC(=O)N2CCc3ccccc32)c1 do in these assays?
MARV entry inh: -30%; CHX counter: -1; LASV entry inh: -16%; HCV inhibitor: 16%; Shiga inhibitor: -7; FMDV antiviral: -10%

What do the screens show for `COc1ccc(C2=NOC(Cn3c(Cc4ccc(Cl)cc4)nc4c3c(=O)n(C)c(=O)n4C)C2)cc1` (centres undefined)?
MARV entry inh: -8%; CHX counter: -2; LASV entry inh: -2%; HCV inhibitor: 1.4µM*; Shiga inhibitor: 4; FMDV antiviral: -20%

What do the screens show for `CCOC(=O)c1ccc(N=NN(C)C)cc1`?
MARV entry inh: inconclusive; CHX counter: 31*; LASV entry inh: 7%; HCV inhibitor: -7%; Shiga inhibitor: 91*; FMDV antiviral: 56%

How did O=C(C1CC(=O)N(c2ccccc2)C1)N1CCCCCC1 (centres undefined) do in these assays?
CHX counter: 2; HCV inhibitor: 12%; Shiga inhibitor: -1; FMDV antiviral: -11%

How did CN(C)c1cccc(C(=O)NCC2CCCO2)c1 (centres undefined) do in these assays?
MARV entry inh: 7%; CHX counter: 14; LASV entry inh: 29%; HCV inhibitor: 11%; Shiga inhibitor: 42*; FMDV antiviral: 40%

What do the screens show for `O=C(NCCCO)C(=O)NCC1OCCCN1S(=O)(=O)c1cccs1` (centres undefined)?
MARV entry inh: 8%; CHX counter: -3; LASV entry inh: 17%; HCV inhibitor: 4%; Shiga inhibitor: -14; FMDV antiviral: -14%

Results for O=C(N/N=C/c1ccccc1)c1[nH]c2ccc(Br)cc2c1-c1ccccc1 ?
MARV entry inh: inconclusive; CHX counter: 0; LASV entry inh: inconclusive; HCV inhibitor: inconclusive; Shiga inhibitor: -10; FMDV antiviral: 10%

Results for COc1ccccc1NC(=O)CCc1nc2ccccc2s1 ?
MARV entry inh: 26%[46.1 µM]; CHX counter: 15*; LASV entry inh: -1%; HCV inhibitor: -11%; Shiga inhibitor: 55; FMDV antiviral: 17%

Results for Cc1cc(=O)oc2c3c(cc(OCC(=O)NCC(=O)O)c12)OC(C)(C)CC3 ?
CHX counter: 6; HCV inhibitor: -9%; Shiga inhibitor: 11; FMDV antiviral: 0%

What do the screens show for `O=C(Cn1nc(-c2ccccc2)ccc1=O)N1CCOCC1`?
HCV inhibitor: 4%; FMDV antiviral: -1%

What do the screens show for `COCCCNCCOCCOc1ccc(C)cc1Br`?
MARV entry inh: -18%; CHX counter: -2; LASV entry inh: inconclusive; HCV inhibitor: inconclusive; Shiga inhibitor: -8; FMDV antiviral: -1%

What do the screens show for `Cc1ccc(N2Cc3ccccc3C2=O)cc1`?
CHX counter: 25*; HCV inhibitor: -11%; Shiga inhibitor: 24; FMDV antiviral: 21%

What do the screens show for `CCn1c(=O)c2cc(C(=O)N3CCN(C)CC3)sc2c2ccccc21`?
CHX counter: 1; HCV inhibitor: inconclusive; Shiga inhibitor: 11; FMDV antiviral: 13%

What do the screens show for `Cc1ccc(NCC(=O)Nc2cccc(S(=O)(=O)N(C)C)c2)cc1S(=O)(=O)N1CCCCCC1`?
MARV entry inh: inconclusive; LASV entry inh: inconclusive; HCV inhibitor: 10µM*; FMDV antiviral: inconclusive

Screening results: PubChem BioAssay, National Center for Advancing Translational Sciences (NCATS)
